These results are taken from PubChem BioAssay (Tox21).

The structures appear in SMILES notation. Values joined by “and” are separate entries in the source; they are usually repeats but may differ in a detail not shown here. Equal entries are not always repeated. Results filed as inconclusive are left out. More than one record can exist for a structure, and the calls need not agree. Active and inactive are the calls of the source. Unless noted, calls come from the whole dose curve.

The nature of assay [1]: Nuclear factor erythroid 2-related factor 2/antioxidant responsive element (Nrf2/ARE) small molecule agonists: qHTS cell viability counter screen in human keratinocytes (AID 1919968; active = well fitted curve in the direction sought with a large enough effect in the repeat runs; an effect the other way counts as inactive or inconclusive; note: nearly all actives have a fitted effect of over 55% in size; note: potency is the fitted concentration of half-maximal effect). The method in brief: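 KeratinoSens HaCaT cells, 1,500/well, preincubated 5 h, then exposed to compounds in DMSO for 23 h at 37 C/5% CO2. Viability read as CellTiter-Fluor fluorescence after 1 h, in the same wells as the ARE-luciferase read.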
On the technique in general: In qHTS, concentration-response curves come from the screen itself.

Assay [2] in a line: Nuclear factor erythroid 2-related factor 2/antioxidant responsive element (Nrf2/ARE) small molecule agonists: luciferase reporter gene qHTS assay in human keratinocytes (AID 1919969). Note: nearly all actives have a fitted effect of over 35% in size. Note: potency is the fitted concentration of half-maximal effect. For orientation: A reporter such as luciferase makes a cellular process visible.
Assay [3] concerns the target Gonadotropin-releasing hormone receptor (Homo sapiens) (UniProt P30968). In words: Human gonadotropin-releasing hormone receptor (GnRHR) small molecule agonists, calcium flux assay in GnRHR-HEK293 cells (AID 1920063). Note: nearly all actives have a fitted effect of over 35% in size. The method in brief:
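HEK293 cells stably expressing human GnRHR were dye-loaded for 1 h at 37 C. Compound was added in agonist mode and fluorescence (Ex/Em 480/540) recorded kinetically for 3 min. Fifteen concentrations, triplicates.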
For orientation: Calcium assays in cells follow changes in intracellular calcium, usually with a dye or a luminescent sensor.

Assay [4] concerns the target KiSS-1 receptor (Homo sapiens) (UniProt Q969F8). In words: Human kisspeptin (KISS1R) small molecule agonists, calcium flux assay in KISS1R-HEK293 cells (AID 1920064; active = well fitted curve in the direction sought with a large enough effect in the repeat runs; an effect the other way counts as inactive or inconclusive). A digest of the protocol:
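HEK293 cells stably expressing human KISS1R were loaded with calcium dye for 1 h at 37 C, then given compound; fluorescence (Ex/Em 480/540) was read kinetically for 3 min. Fifteen concentrations, triplicate.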

Assay [5] is described as follows: G protein-coupled receptor (GPCR) small molecule agonists, calcium flux assay: HEK293 wild type cell line counter screen (AID 1920065). The method in brief:
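Wild-type HEK293 cells plated 18 h, loaded with calcium dye 1 h at 37 C, then compounds added in agonist mode (ATP as positive control). Kinetic fluorescence Ex/Em 480/540 recorded 3 min at 1 sec intervals; 15 concentrations, triplicate.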

Assay [6] in a line: p53 small molecule agonists, cell-based qHTS assay with human liver microsomes: qHTS cell viability counter screen (AID 1963579). Note: nearly all actives have a fitted effect of over 45% in size. The method in brief:
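p53RE-bla cells (4,000/well) were pre-incubated 5 h at 37 C, then given compounds in DMSO plus human liver microsomes (0.5 mg/mL final) and NADPH (0.5 mg/mL final) for 16 h at 37 C. Viability was read by CellTiter-Glo luminescence.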

Assay [7] is described as follows: p53 small molecule agonists, cell-based qHTS assay with rat liver microsomes: qHTS cell viability counter screen (AID 1963580). Note: nearly all actives have a fitted effect of over 45% in size. The method in brief: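 p53RE-bla HCT-116 cells were exposed 16 h at 37 C to compounds with rat liver microsomes (0.5 mg/mL) and NADPH (0.5 mg/mL). Viability was measured in the same wells as ATP content by CellTiter-Glo luminescence.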

Assay [8] can be described thus: p53 small molecule agonists, cell-based qHTS assay: qHTS cell viability counter screen (AID 1963581). Note: nearly all actives have a fitted effect of over 45% in size. Note: potency is the fitted concentration of half-maximal effect. The method in brief: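 p53RE-bla HCT-116 cells, compounds added 5 h after plating and incubated 16 h at 37 C. Cytotoxicity measured in the same wells as intracellular ATP by CellTiter-Glo luminescence after 30 min at room temperature.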
Assay [9] in a line: p53 small molecule agonists, cell-based qHTS assay (AID 1963582; active = well fitted activation curve with a large enough effect in the signal ratio in the repeat runs, not every such curve was filed as active; the % refers to the signal ratio). A digest of the protocol:
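p53RE-bla reporter cells, compounds added in DMSO after 5 h plating, incubated 16 h at 37 C. Beta-lactamase read via 2 h room-temperature LiveBLAzer B/G FRET substrate, fluorescence intensity.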

In assay [10] the target is 5-hydroxytryptamine receptor 2A (Homo sapiens) (UniProt P28223). In words: 5-hydroxytryptamine receptor 2A (HTR2A) small molecule antagonists, cell-based qHTS assay (AID 1963586). Note: nearly all actives have a fitted effect of over 45% in size. A digest of the protocol:
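Antagonist-mode intracellular calcium assay: DOI (4 nM) added after 5 min compound pre-incubation at room temperature to dye-loaded HTR2A-CHO cells. Fluorescence followed for 3 min, sampled every second.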

For assay [11] the target is unchanged. In words: 5-hydroxytryptamine receptor 2A (HTR2A) small molecule agonists, cell-based qHTS assay (AID 1963587). Note: nearly all actives have a fitted effect of over 30% in size. A digest of the protocol:
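CHO cells stably expressing human HTR2A, plated 18 h, loaded with calcium dye 1 h at 37 C. Agonist mode: compounds added and intracellular calcium fluorescence recorded kinetically for 2 min at 1 sec intervals.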

Assay [12] deals with Muscarinic acetylcholine receptor M1 (Homo sapiens) (UniProt P11229). In words: Cholinergic receptor muscarinic 1 (CHRM1) small molecule antagonists, cell-based qHTS assay (AID 1963588). Note: nearly all actives have a fitted effect of over 40% in size. The method in brief: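 CHRM1-CHO calcium-flux assay, antagonist mode. Cells were seeded 18 h, dye-loaded 1 h at 37 C and given compound for 5 min at RT, then acetylcholine was added at 50nM. FDSS fluorescence was read 3 min; 15 concentrations, three runs.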

A short description of assay [13]: cAMP Responsive Elements (CRE) small molecule agonists, cell-based qHTS assay (AID 1963590). The method in brief: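 CRE-bla HEK 293T cells, 2,000/well in DMEM with 10% dialyzed FBS and 25 mM HEPES, pre-incubated 18 h at 37 C, then exposed to compound 3 h at 37 C. Beta-lactamase reporter read with LiveBLAzer B/G FRET substrate after 2 h at room temperature.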
A short description of assay [14]: cAMP Responsive Elements (CRE) small molecule antagonists, cell-based qHTS assay (AID 1963591; active = well fitted inhibition curve with a large enough effect in the signal ratio in the repeat runs, not every such curve was filed as active; the % refers to the signal ratio). A digest of the protocol: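 CRE-bla HEK293T cells plated 18 h, then given compound plus NKH477 at 0.25 uM final for 3 h at 37C. Beta-lactamase reporter read with LiveBLAzer B/G FRET substrate after 2 h at room temperature.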
The target of assay [15] is Beta-2 adrenergic receptor (Homo sapiens) (UniProt P07550). In words: Adrenergic beta2 receptor (ADRB2) small molecule antagonists, cell-based qHTS assay (AID 1963592). Note: series mostly up to about 92 µM; nearly all actives have a fitted effect of over 50% in size. The method in brief: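 Cells (CHO, stable ADRB2 overexpression) incubated 18-20hr at 37C; compounds added from DMSO; agonist mix (1nM isoproterenol, 100uM IBMX, 25uM Ro-20-1724) added; 0.5hr RT; d2-cAMP and anti-cAMP-cryptate added; 1hr RT; 665/615 nm read.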

For assay [16], the target named is D(2) dopamine receptor (Homo sapiens) (UniProt P14416). In words: Dopamine D2 receptor (DRD2) small molecule agonists, cell-based qHTS assay (AID 1963594). Note: nearly all actives have a fitted effect of over 35% in size. A digest of the protocol:
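HEK293 cells stably expressing human DRD2, pre-treated with PDE inhibitor Ro20-1724 (0.1 mM final) and compound 10 min at room temperature, then stimulated with NKH477 (200nM […]) for 30 min. cAMP read by HTRF (665/620 nm).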

The target is the same in assay [17]. Nature of the assay: Dopamine D2 receptor (DRD2) small molecule antagonists, cell-based qHTS assay (AID 1963595; active = well fitted inhibition curve with a large enough effect in the signal ratio in the repeat runs, with a control signal flat; the % refers to the signal ratio; note: potency is the fitted concentration of half-maximal effect). The method in brief: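 HEK293 cells stably expressing DRD2, preincubated with 0.1 mM Ro20-1724 and compounds 10 min, were stimulated with 200 nM NKH477 plus 12 nM quinpirole for 30 min at room temperature; cAMP measured by HTRF (665/620 nm).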
Assay [18] deals with Muscarinic acetylcholine receptor M1 (Homo sapiens) (UniProt P11229). Nature of the assay: Cholinergic receptor muscarinic 1 (CHRM1) small molecule agonists, cell-based qHTS assay (AID 1963589). Note: nearly all actives have a fitted effect of over 35% in size. A digest of the protocol:
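CHO cells stably expressing human CHRM1 were loaded with calcium dye for 1 h at 37 C, then compound was added in agonist mode. Intracellular calcium fluorescence was followed kinetically at 1 s intervals. Fifteen concentrations were tested in three independent runs.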

Assay [19] concerns the target Beta-2 adrenergic receptor (Homo sapiens) (UniProt P07550). In words: Adrenergic beta2 receptor (ADRB2) small molecule agonists, cell-based qHTS assay (AID 1963593).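 Note: CHO cells stably overexpressing human ADRB2.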 The method in brief: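 CHO cells stably over-expressing ADRB2 were plated overnight at 37C, then dosed with compounds plus a stimulation mix containing 100uM IBMX and 25uM Ro-20-1724 for 0.5hr at room temperature. cAMP was measured by HTRF competition, 1hr.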

Assay [20] can be described thus: p53 small molecule agonists, cell-based qHTS assay with human liver microsomes (AID 1963577). A digest of the protocol:
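p53RE-bla reporter cells were pre-incubated 5 h at 37 C, then treated with compounds plus human liver microsomes (0.5 mg/mL final) and NADPH (0.5 mg/mL final) for 16 h at 37 C. Beta-lactamase activity was read by LiveBLAzer fluorescence after 2 h at room temperature.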
% is set by controls: 0 for no effect and ±100 for the full control effect.

Chain of Gonadotropin-releasing hormone receptor (Homo sapiens) (P30968 whole entry, looked up): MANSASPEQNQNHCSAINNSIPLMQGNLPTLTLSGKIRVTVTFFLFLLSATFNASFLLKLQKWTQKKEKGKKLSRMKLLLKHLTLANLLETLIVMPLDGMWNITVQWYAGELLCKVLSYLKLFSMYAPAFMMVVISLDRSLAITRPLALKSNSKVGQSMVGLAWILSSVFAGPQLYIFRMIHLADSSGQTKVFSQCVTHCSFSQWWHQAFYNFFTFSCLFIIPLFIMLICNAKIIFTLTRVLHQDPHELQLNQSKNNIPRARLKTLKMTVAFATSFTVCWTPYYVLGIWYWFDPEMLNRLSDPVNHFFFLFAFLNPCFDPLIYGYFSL
Chain of D(2) dopamine receptor (Homo sapiens) (P14416 whole entry, looked up): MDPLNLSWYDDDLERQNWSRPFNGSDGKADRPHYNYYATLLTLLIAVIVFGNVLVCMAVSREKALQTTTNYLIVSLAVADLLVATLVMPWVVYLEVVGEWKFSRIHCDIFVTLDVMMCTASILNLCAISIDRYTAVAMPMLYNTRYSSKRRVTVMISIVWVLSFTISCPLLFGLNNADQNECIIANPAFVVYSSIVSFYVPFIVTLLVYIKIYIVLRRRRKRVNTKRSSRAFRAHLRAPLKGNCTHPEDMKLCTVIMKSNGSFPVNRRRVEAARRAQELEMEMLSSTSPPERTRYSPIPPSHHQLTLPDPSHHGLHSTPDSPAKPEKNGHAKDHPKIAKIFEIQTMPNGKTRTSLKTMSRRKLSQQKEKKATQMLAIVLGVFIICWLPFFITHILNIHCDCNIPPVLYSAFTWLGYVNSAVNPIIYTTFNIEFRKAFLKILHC
Chain of Beta-2 adrenergic receptor (Homo sapiens) (P07550 whole entry, looked up): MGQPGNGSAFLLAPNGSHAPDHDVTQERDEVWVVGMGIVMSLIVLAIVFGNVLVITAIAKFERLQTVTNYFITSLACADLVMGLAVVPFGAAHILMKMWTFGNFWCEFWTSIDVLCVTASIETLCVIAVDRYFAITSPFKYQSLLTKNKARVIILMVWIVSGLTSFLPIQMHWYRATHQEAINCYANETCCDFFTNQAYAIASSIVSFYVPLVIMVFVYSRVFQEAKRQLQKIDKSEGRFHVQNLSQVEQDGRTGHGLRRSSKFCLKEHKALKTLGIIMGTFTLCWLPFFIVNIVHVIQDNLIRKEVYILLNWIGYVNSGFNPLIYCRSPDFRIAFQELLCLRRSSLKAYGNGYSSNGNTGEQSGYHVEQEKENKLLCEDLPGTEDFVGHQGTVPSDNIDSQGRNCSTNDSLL
Chain of 5-hydroxytryptamine receptor 2A (Homo sapiens) (P28223 whole entry, looked up): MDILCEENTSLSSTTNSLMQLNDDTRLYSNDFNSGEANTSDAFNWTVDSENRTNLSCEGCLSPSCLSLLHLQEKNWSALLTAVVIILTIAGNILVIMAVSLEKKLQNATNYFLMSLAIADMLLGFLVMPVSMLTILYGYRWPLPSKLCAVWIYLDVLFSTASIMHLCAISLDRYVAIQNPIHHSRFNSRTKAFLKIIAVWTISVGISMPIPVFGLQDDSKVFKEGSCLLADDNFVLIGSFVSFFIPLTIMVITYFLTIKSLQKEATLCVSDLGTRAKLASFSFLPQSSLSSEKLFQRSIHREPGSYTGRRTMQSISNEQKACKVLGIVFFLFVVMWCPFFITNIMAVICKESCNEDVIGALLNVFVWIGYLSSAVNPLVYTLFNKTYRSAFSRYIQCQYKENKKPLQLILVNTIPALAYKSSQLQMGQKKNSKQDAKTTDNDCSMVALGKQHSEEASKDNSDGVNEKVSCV
Chain of KiSS-1 receptor (Homo sapiens) (Q969F8 whole entry, looked up): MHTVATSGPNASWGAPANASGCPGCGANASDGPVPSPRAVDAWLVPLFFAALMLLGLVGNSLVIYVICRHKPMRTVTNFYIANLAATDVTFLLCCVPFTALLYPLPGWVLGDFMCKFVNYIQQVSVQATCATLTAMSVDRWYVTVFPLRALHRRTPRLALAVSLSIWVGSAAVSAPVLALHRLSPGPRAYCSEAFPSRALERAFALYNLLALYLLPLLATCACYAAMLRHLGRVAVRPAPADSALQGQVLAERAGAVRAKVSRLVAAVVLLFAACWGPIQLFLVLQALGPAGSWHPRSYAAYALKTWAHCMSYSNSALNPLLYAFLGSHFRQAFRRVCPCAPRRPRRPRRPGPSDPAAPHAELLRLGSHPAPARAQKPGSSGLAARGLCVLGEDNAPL
Chain of Muscarinic acetylcholine receptor M1 (Homo sapiens) (P11229 whole entry, looked up): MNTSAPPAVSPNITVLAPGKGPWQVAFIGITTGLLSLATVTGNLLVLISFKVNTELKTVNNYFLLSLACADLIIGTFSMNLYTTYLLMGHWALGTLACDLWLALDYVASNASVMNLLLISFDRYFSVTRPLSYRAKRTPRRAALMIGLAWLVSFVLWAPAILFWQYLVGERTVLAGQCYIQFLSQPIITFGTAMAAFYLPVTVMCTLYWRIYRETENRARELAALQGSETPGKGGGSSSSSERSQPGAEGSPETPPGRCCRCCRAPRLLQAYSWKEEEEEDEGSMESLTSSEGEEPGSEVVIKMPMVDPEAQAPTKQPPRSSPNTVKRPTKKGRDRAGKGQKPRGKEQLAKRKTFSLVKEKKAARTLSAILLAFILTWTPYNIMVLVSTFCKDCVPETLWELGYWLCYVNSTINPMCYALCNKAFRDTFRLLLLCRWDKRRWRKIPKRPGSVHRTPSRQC

With `N#Cc1ccccc1Cl`, the Potency result in assay [1], in [2], in assay [3], in [4], in assay [5] and in assay [6] was “inactive” each time. Moreover, the Potency entry in [7], in assay [8], in assay [9], in [10], in [11] and in assay [12] was “inactive” each time. Moreover, the Potency entry in assay [13], in [14], in assay [15], in assay [16] and in [17] was “inactive” each time.

`O=c1c2ccccc2c(=O)c2c1cc(Cl)c1[nH]c3c([nH]c12)c(Cl)cc1c(=O)c2ccccc2c(=O)c13`: the Potency result in [1], in assay [2], in assay [3], in assay [4], in [5] and in [6] was “inactive” in each case. Also, the Potency entry in [7], in [8], in [9], in assay [10], in assay [11] and in assay [12] was “inactive” throughout. Further, the Potency entry in [18], in assay [13], in assay [14], in assay [15], in assay [19] and in assay [16] was “inactive” in each case. Also, the Potency result in [17] was “inactive”.

Regarding `COP(=O)(NC(C)=O)SC` (stereo not given), the Potency entry in [1], in assay [2], in [3], in [4], in assay [5] and in [7] was “inactive” throughout. For the same compound, the Potency entry in assay [8], in assay [9], in [10], in assay [11], in assay [12] and in assay [18] was “inactive” in each case. Besides, the Potency result in assay [13], in assay [14], in [15], in [19], in [16] and in assay [17] was “inactive” in each case.

Turning to `Cl/C=C\CCl`, the Potency entry in [1], in assay [2], in [3], in assay [4], in assay [5] and in [20] was “inactive” each time. Also, the Potency result in [7], in [9], in assay [10], in [11], in [12] and in [14] was “inactive” throughout. The Potency result in [15], in [16] and in assay [17] was “inactive” throughout.

For the compound `COC(=O)c1sccc1S(=O)(=O)NC(=O)Nc1nc(C)nc(OC)n1`, the Potency entry in assay [1], in assay [2], in assay [3], in assay [4], in [5] and in assay [6] was “inactive” in each case. For the same compound, the Potency result in assay [7], in [9], in assay [10], in [11], in assay [12] and in assay [13] was “inactive” in each case. Further, the Potency result in assay [14], in assay [15], in assay [19], in assay [16] and in assay [17] was “inactive” throughout.

Take `CC(C)CON=O`: the Potency result in assay [1], in assay [2], in [3], in assay [4], in assay [5] and in assay [7] was “inactive” throughout. Moreover, the Potency result in [8], in assay [10], in [11], in assay [12], in assay [13] and in assay [14] was “inactive” each time. In addition, the Potency entry in assay [15], in [19], in assay [16] and in [17] was “inactive” each time. For the same compound, in assay [6], the activity change, negative = cytotoxicity is -1.64% [at 13.5 µM] (inactive).

Regarding `CCOP(=S)(OCC)SCCSCC`, the Potency result in [1], in [2], in assay [3], in assay [4], in [5] and in assay [6] was “inactive” throughout. The Potency entry in assay [7], in assay [8], in assay [9], in assay [10], in assay [11] and in assay [12] was “inactive” each time. The Potency result in assay [18], in assay [13], in [14], in assay [15], in assay [19] and in assay [16] was “inactive” in each case. The Potency result in assay [17] was “inactive”.

Turning to `C=CC(=O)OCC(CC)(COC(=O)C=C)COC(=O)C=C`, the Potency in assay [1] was 6.28 µM (active) and 12.2 µM (active); in [2], 2.8 µM (active) and 6.11 µM (active); in assay [8], 26.4 µM (active); in assay [17] it was “inactive and 48.6 µM (active)”. The Potency entry in assay [3], in assay [4], in [5], in [20], in [10] and in [11] was “inactive” throughout. Moreover, the Potency entry in assay [12], in [18] and in assay [16] was “inactive” in each case.
